Compound activity deposited in PubChem by National Center for Advancing Translational Sciences (NCATS).
Sampled rows, rich in hits. Any-hit rate of the full collection: about 7.8%.
HCV inhibitor – HCV inhibition. Huh7.5.1 HCVcc-Cre infection, luciferase reporter, 44 h. Potency, µM (top dose mostly 41.8 µM), usual class: inhibitors. hit rate 3.4% among 340,000. AID 651820; active means well fitted inhibition curve with a large enough effect; inconclusive means small, poorly fitted or top-dose-only effect, or another doubt; inactive means no such curve, though single readings can be large or run the other way
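A cell-based infection assay in which seeded cells (1,000 per well) receive test compound after 4 h, are inoculated with HCVcc-Cre at approximately 0.5 moi, and are incubated 44 h before luminescence detection.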
VACV Venus inh – vaccinia inhibition (Venus reporter); Potency, µM (top dose mostly 36.5 µM), usual class: inhibitors; AID 720580; Vaccinia virus Venus reporter expression, fluorescence; hit rate 0.46% among 330,000; calls by dose curve; tested in A549 cells; further: nearly all actives have a fitted effect of over 30% in size
Marburg entry inh – inhibitors of Marburg virus binding or cell entry; Marburg virus pseudotyped entry inhibition, cell reporter; Potency, µM (titrated, usually from 37.8 µM), hits mostly inhibitors; hit rate 1.8% among 300,000; AID 540276; calls by dose curve; tested in HEK293 cells
Vaccinia mCherry – vaccinia inhibition (mCherry reporter); hit rate 0.63% among 310,000; Potency, µM (doses to about 36.5 µM), most hits filed as inhibitors; Vaccinia virus mCherry reporter infection, fluorescence; AID 720579; calls by dose curve; tested in A549 cells; further: nearly all actives have a fitted effect of over 35% in size
Lassa entry inh – inhibitors of Lassa virus binding or cell entry | Potency, µM (top dose mostly 37.9 µM), most hits filed as inhibitors | Lassa virus pseudotype entry inhibition, cell reporter | hit rate 1.2% among 300,000 | AID 540256; calls by dose curve; tested in HEK293 cells; further: nearly all actives have a fitted effect of over 50% in size
HCMV antiviral – blocks human cytomegalovirus replication. HFF cells, HCMV-luciferase reporter, 72 h; hits give low values. hit rate 4.5% among 410,000. activity change, negative = inhibition, % at 57.5 µM. AID 1259415; in the data active means activity change below about -60%; inconclusive means no clear call, values can overlap the other calls; inactive means above about -39%
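Two-dose cell screen: HFF monolayers treated with compounds and infected with luciferase-expressing HCMV at 1 PFU/cell, 72 h at 37C, then lysed for luciferase measurement.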
Numbers stand for hits; – = inactive; ? = inconclusive; · = no result shown; ! = a repeat was not active; [ ] = dose if it differs, or a comment.

SMILES	HCV inhibitor	VACV Venus inh	Marburg entry inh	Vaccinia mCherry	Lassa entry inh	HCMV antiviral
CCCOc1ccc(C(=O)NCC(c2ccc(OC)cc2)N2CCCCC2)cc1 (stereo not given)	·	–	?	–	–	–
COc1ccc2c(C)c(CCC(=O)NCCc3ccc(OC)c(OC)c3)c(=O)oc2c1	·	–	–	–	–	–
CCOC(=O)N1CCN(Cc2nc3cc(NC(=O)c4ccc([N+](=O)[O-])cc4)ccc3n2C(C)C)CC1	·	?	?	?	–	-83
CCCCS(=O)CC(CS(=O)CCCC)OC(=O)c1ccccc1 (stereo not given)	–	·	–	·	–	–
O=C1C2C3C=CC(C3=C(c3ccccc3)c3ccccc3)C2C(=O)N1CCO (stereo not given)	–	·	–	·	?	–
COc1ccccc1NS(=O)(=O)c1cc(NC(=O)C(C)(C)C)ccc1N1CCOCC1	?	–	–	–	–	–
CC(O)(C#CCN1CCCCCC1)c1ccccc1 (stereo not given)	–	–	–	–	–	-102
Cn1nc(C(F)(F)F)cc1Oc1ncc(C(F)(F)F)cc1Cl	–	–	–	–	–	-62
COCCN1CCN(C(=O)c2cnn(-c3nccc(-c4cc5ccccc5o4)n3)c2C2CC2)CC1	·	–	·	–	·	·
CC(C)C[C@@H]1NC(=O)[C@H](CCCN)NC(=O)[C@H](C(C)C)NC(=O)[C@@H]2CCCN2C(=O)[C@@H](Cc2ccccc2)NC(=O)[C@H](CC(C)C)NC(=O)[C@H](CCCN)NC(=O)[C@H](C(C)C)NC(=O)[C@@H]2CCCN2C(=O)[C@@H](Cc2ccccc2)NC1=O	·	?	·	4.5µM	·	·
CCC(CC)C(=O)c1c[nH]c(C(=O)NCC2CCCO2)c1 (stereo not given)	–	–	–	–	7.1µM	–
COc1ccc(/C=C/CN2CCCC(CCC(=O)NCc3ccc(F)c(F)c3)C2)cc1 (stereo not given)	?	–	7.94µM	–	–	–
O=C1CS(=O)(=O)N(Cc2ccccc2F)c2ccc(Br)cc21	–	–	·	–	·	–
O=C(c1ccccc1Br)N1CCCC(c2nc(-c3cccs3)no2)C1 (stereo not given)	?	·	·	·	·	-89
N#Cc1c(N)nc(SCc2ccccn2)c(C#N)c1-c1cccs1	?	·	–	·	?	-69
O=C(CSc1cn(CC(=O)N2CCCC2)c2ccccc12)Nc1ccccc1C(F)(F)F	·	–	·	–	–	?
COc1ccc(NC(=O)Cn2cnc3ccc(S(=O)(=O)N4CCC(C)CC4)cc3c2=O)cc1OC	·	–	–	–	–	–
COc1cc(/C=C/C(=O)c2ccc3c(c2)OCCO3)cc(OC)c1OC	?	·	·	·	·	-99.5
COc1cc(CNCCCN2CCOCC2)c(Br)cc1OCC(=O)Nc1ccccc1C	1.58µM	–	?	–	–	–
CC(C)(C)c1ccc(OCc2ccc(C(=O)N3CCOCC3)o2)cc1	?	?	?	–	7.9µM	-71
Clc1ccccc1C(c1ccccc1)(c1ccccc1)n1ccnc1	?	–	15.8µM	–	6.51µM	-69.7
CCOc1ccc(CCNC(=O)c2cc3c(-c4ccccc4F)nn(C)c3s2)cc1	·	–	?	–	–	–
O=C(NCCc1ccccc1)c1cc(=O)[nH]c2ccccc12	–	–	–	–	–	-60
CCOC(=O)c1ccc(N2C(=O)c3n[nH]c(-c4ccco4)c3C2c2ccc(C)cc2)cc1 (stereo not given)	·	–	?	–	?	-103
COc1ccc(N(CC(=O)Nc2ccccc2C)S(=O)(=O)c2ccccc2[N+](=O)[O-])c(OC)c1	–	–	–	–	?	–
SMILES	HCV inhibitor	VACV Venus inh	Marburg entry inh	Vaccinia mCherry	Lassa entry inh	HCMV antiviral
CCOc1ccc(-c2nc(N)ncc2-c2ccc(OC)cc2)c(O)c1	?	?	?	?	–	–
C[C@@H]1CN(Cc2ccc3c(c2)CN(C(=O)c2ccc(Oc4ccccc4)o2)CCO3)C[C@H](C)O1	·	–	·	–	·	·
COc1cc(OC)cc(-c2nc3nc(C)c(CCC(=O)Nc4cc(C)cc(C)c4)c(C)n3n2)c1	·	–	–	–	–	–
O=S(=O)(c1ccccc1)n1nc(-c2ccc(Cl)cc2)nc1NCc1ccccc1	·	–	?	–	–	–
COc1ccccc1C(=O)Nc1nnc(SCC(=O)NC2CCCC2)s1	?	–	11µM	–	?	·
COc1cc(C)c(NC(=O)CN(C)C)cc1Nc1nc(Nc2cccc(F)c2C(N)=O)c2cc[nH]c2n1	·	·	·	·	2.5µM	·
COc1nonc1NC(=O)CSc1nc2ccccc2[nH]1	–	–	–	–	–	-64
COC(=O)c1ccc(Nc2ncnc3c2nc2n3CCCC2)cc1	·	–	·	–	–	–
CC(=O)c1c(C)[nH]c(C(=O)OCC(=O)Nc2cc(Cl)ccc2[N+](=O)[O-])c1C	10µM	·	–	·	·	–
O=S(=O)(c1cccc2c(S(=O)(=O)N3CCCC3)cccc12)N1CCCC1	–	–	–	·	–	–
NC(=NCCCCCCN=C(N)/N=C(\N)Nc1ccc(Cl)cc1)/N=C(\N)Nc1ccc(Cl)cc1	?	10µM!	·	?	·	-94.6!
Cc1ccccc1NS(=O)(=O)c1ccc2[nH]cc(C(=O)NCCc3ccccc3)c(=O)c2c1	·	–	·	–	?	–
O=C(Nc1ccc(Cl)cc1)Nc1ccc2c(c1)OCO2	–	·	·	·	·	–
Cc1ccc(CSc2nnc(-c3ccc(NS(=O)(=O)c4ccccc4)cc3)o2)cc1	–	–	–	–	–	–
Cc1onc(-c2c(Cl)cccc2Cl)c1C(=O)N/N=C(\N)COc1ccc(Cl)cc1	2.8µM	·	?	·	–	-78
Nc1nc(Nc2ccccc2)nc2c1ncn2[C@@H]1O[C@H](CO)[C@@H](O)[C@H]1O	2µM	–	–	–	–	–
CCN(CC)c1ccc(/C=C/c2c(C)cnc3ccccc23)cc1	·	–	·	–	·	·
Cc1cccc(NCC(=O)N/N=C\c2cccc(Oc3ccccc3)c2)c1	–	·	?	·	?	-67
Cc1c(C(=O)N2CCCC(c3ccccc3)C2)sc2ncnc(NCCc3ccccn3)c12 (stereo not given)	·	–	·	–	·	·
CN(C(=O)c1ccccc1F)C(c1ccccc1)c1ccccc1	–	–	?	–	11.2µM	–
CN(C)S(=O)(=O)c1ccc(NC(=S)NC(=O)Cc2ccccc2)cc1	–	–	–	–	–	-63
Cc1ccc(C)c(CN2C(=O)c3ccccc3Sc3ccc(C(=O)NCc4cccs4)cc32)c1	·	–	·	–	–	-62
COc1ccc(CNC(=O)c2cc3c(=O)[nH]c4ccccc4c3n2C)cc1	–	·	·	·	·	?
Cc1ccccc1N=C1NC(=O)/C(=C/c2cccn2C)S1	–	·	·	·	·	–
COc1cccc(CNCC(O)(c2ccc(Cl)cc2)c2ccc(Cl)cc2)c1	–	·	18.3µM	·	–	–
SMILES	HCV inhibitor	VACV Venus inh	Marburg entry inh	Vaccinia mCherry	Lassa entry inh	HCMV antiviral
CCOC(=O)/C=c1/s/c(=C\c2c(OC)ccc3ccccc23)c(=O)n1CC(=O)NCC1CCCO1 (stereo not given)	?	–	?	?	?	-87
Cc1ccc(C)c(OCc2cc(C(=O)NC3CCN(Cc4ccccc4)CC3)no2)c1	6.31µM	·	·	·	·	-85.3
COc1ccc(CCNC(=S)Nc2ccc(C)cc2C)cc1	?	·	–	·	–	-76
Cc1ccc(CSC2=Nc3ccccc3C3=NC(CCC(=O)NC4CCCCC4)C(=O)N23)cc1 (stereo not given)	·	–	·	–	–	–
CCn1c(=O)c2cc(C(=O)N3CCN(c4cccc(OC)c4)CC3)sc2c2ccccc21	·	–[7.34 µM]	?	–[7.34 µM]	?	–
O=C(Nc1ccc2c(c1)OCO2)Nc1ccc2c(c1)OCO2	–	·	·	·	·	–
CCc1nnc(NC(=O)c2nc(S(=O)(=O)Cc3ccc(C)cc3)ncc2Cl)s1	?	–	?	–	?	-101
COc1ccc(S(=O)(=O)N2CCN(c3cc(-c4ccccc4)nc4ncnn34)CC2)cc1	10µM	·	?	·	?	-73
